Measurements as given in PubChem BioAssay (NCATS).
Results filed as inconclusive are left out. A number with no mark means an inactive call. Calls of active or inactive are those of the source. Calls follow the shape of the full dose curve. Starred links: 1 amine or outer side, 2 acyl side, 3 side chain; linkers in the order of their positions; H or OH if unused. Positions of bridges follow the written chain, without caps; N, C: chain ends. Non-standard residues stand in square brackets, D forms with d. Residues, ends and D or L forms follow the SMILES beside them. ξ: configuration not given here. *: point of attachment. ΔAla(3-NHCONH2) = NC(=O)NC=C(N)C(=O)O; X1 = NC1=NCCC(C(N[*:1])C(=O)[*:2])N1; ξβ3hOrn = NCCCC(N)CC(=O)*; Dap = NC[CH](N)C(=O)O

experiment: Primary qHTS for Vero E6 cytotoxicity: counterscreen for inhibitors of SARS-S pseudo-typed particle cell entry (AID 1479150); conditions: cell viability; series mostly up to 57.1 µM; activity change, negative = cytotoxicity: at the top concentration
% is scaled to controls: 0 for no effect and ±100 for the full control effect.

| SMILES | outcome | activity change, negative = cytotoxicity |
| --- | --- | --- |
| CCCc1nc2c(C)cc(-c3nc4ccccc4n3C)cc2n1Cc1ccc(-c2ccccc2C(=O)O)cc1 | inactive |  |
| O=C1CCC(N2C(=O)c3ccccc3C2=O)C(=O)N1 (stereo unspecified) | inactive |  |
| NC(=O)c1cn(Cc2c(F)cccc2F)nn1 | inactive |  |
| CN(C)CCc1c[nH]c2ccc(CS(=O)(=O)N3CCCC3)cc12 | inactive |  |
| COc1ccc(C(CN(C)C)C2(O)CCCCC2)cc1 (stereo unspecified) | inactive |  |
| CCOC(=O)[C@H](CCc1ccccc1)N[C@@H](C)C(=O)N1[C@H](C(=O)O)C[C@@H]2CCC[C@@H]21 |  | -26.2% |
| O=C(O)CCCc1ccccc1 |  | -11.9% |
| Cc1ccc(S(=O)(=O)NC(=O)NN2CCCCCC2)cc1 | inactive |  |
| O=c1[nH]cnc2c1ncn2[C@H]1CC[C@@H](CO)O1 | inactive |  |
| CC(C)NCC(O)COc1cccc2[nH]ccc12 (stereo unspecified) | inactive |  |
| CC(C)(C)C(=O)OCOP(=O)(COCCn1cnc2c(N)ncnc21)OCOC(=O)C(C)(C)C |  | -14.5% |
| CC(=O)Oc1cc2c(s1)CCN(C(C(=O)C1CC1)c1ccccc1F)C2 (stereo unspecified) |  | -8.83% |
| C[C@](N)(Cc1ccc(O)c(O)c1)C(=O)O | inactive |  |
| CS(=O)(=O)OCCCCOS(C)(=O)=O | inactive |  |
| CCn1cc(C(=O)O)c(=O)c2ccc(C)nc21 |  | -4.1% |
| Nc1cccc2c1CN(C1CCC(=O)NC1=O)C2=O (stereo unspecified) | inactive |  |
| Cc1onc(-c2c(Cl)cccc2Cl)c1C(=O)N[C@@H]1C(=O)N2[C@@H]1SC(C)(C)[C@@H]2C(=O)O |  | -4.4% |
| NCCCC(N)CC(=O)NCC1NC(=O)C(CO)NC(=O)C(N)CNC(=O)C(C2CCN=C(N)N2)NC(=O)C(=CNC(N)=O)NC1=O (stereo not drawn) (H-[Dap]S[Dap](ξβ3hOrn)[ΔAla(3-NHCONH2)][X1]; lactam 1-C; configuration not given here) | inactive [at 0.573 µM] |  |
| CC[C@]1(O)C[C@@H]2CN(CCc3c([nH]c4ccccc34)[C@@](C(=O)OC)(c3cc4c(cc3OC)N(C)[C@H]3[C@@](O)(C(=O)OC)[C@H](OC(C)=O)[C@]5(CC)C=CCN6CC[C@]43[C@@H]65)C2)C1 |  | -30.4% |
| C[C@@H](O)[C@H]1C(=O)N2C(C(=O)O)=C(S[C@@H]3CN[C@H](CNS(N)(=O)=O)C3)[C@H](C)[C@H]12 | inactive |  |
| COc1cc(C(=O)NCc2ccc(OCCN(C)C)cc2)cc(OC)c1OC | inactive |  |
